Assay [1] in a line: CCTE_Harrill_HTTr_Apoptosis_MCF7: CCTE's 6-hour Apoptosis Assessment for the High-Throughput Transcriptomics (HTTr) Platform, in MCF-7 cells cultured in DMEM + 10% fetal bovine serum, Harrill Lab (AID 2284011). The gist of the method:
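MCF-7 cells in DMEM + 10% fetal bovine serum were exposed to chemicals for 6 hours over an eight-point dilution series. Caspase-3/7 activation was imaged by high content imaging with CellEvent Caspase 3/7 Green; bidirectional fitting used DMSO as baseline.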

Assay [2] is described as follows: CCTE_Harrill_HTTr_CellCount_MCF7: CCTE's Cell Proliferation Assessment for the High-Throughput Transcriptomics (HTTr) Platform, Harrill Lab (AID 2284012; active = hit-call score of the fitted dose curve at least 0.9, where 1 is the maximum;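 note: count of Hoechst-stained nuclei per well by high-content imaging in MCF-7 cells; cells exposed to compound for six hours; intended direction is loss of nuclei count meaning fewer cells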). An outline of the steps:
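For this full-screen endpoint, MCF-7 cultures received eight compound dilutions for six hours. Well nuclei counts from Hoechst imaging were analyzed relative to DMSO.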

Assay [3] in a line: CCTE_Shafer_MEA_acute_burst_number: CCTE's Neural Acute Assay for Single-Electrode Bursts, Shafer Lab (AID 2284013). The gist of the method:
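Burst totals were derived with adaptive spike detection (8x rms threshold) on filtered signals from rat cortical cultures; change relative to pre-treatment baseline after 40-min compound exposure (0.03-40 uM) was fitted in the negative direction against DMSO.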

Assay [4] is described as follows: CCTE_Shafer_MEA_acute_per_burst_spike_number_mean: CCTE's Neural Acute Assay for Average Number of Spikes Per Burst, Shafer Lab (AID 2284015).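 Note: hits are decreases in mean spikes per burst versus baseline.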 An outline of the steps: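 Primary rat cortical neurons on 48-well MEA plates, treated on DIV 13 or 15 at 0.03-40 uM. Spontaneous activity recorded 40 min before and 40 min after compound at 37 C; percent change in mean spikes per single-electrode burst per well, fitted in the loss direction versus DMSO.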

The nature of assay [5]: CCTE_Shafer_MEA_acute_interburst_interval_mean: CCTE's Neural Acute Assay for Mean Interburst Interval, Shafer Lab (AID 2284016).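 Note: percent change of mean interburst interval versus each well's own pre-dose baseline; curves fitted for decrease in interburst interval relative to DMSO.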 The gist of the method: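 Primary rat cortical neurons on 16-electrode MEA wells were recorded 40 min at baseline on DIV 13 or 15, then 40 min after compound (0.03-40 uM), at 37 C. Value is percent change in mean interburst interval per well, DMSO as negative control.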

A short description of assay [6]: CCTE_Shafer_MEA_acute_burst_percentage_mean: CCTE's Neural Acute Assay for Percentage of Spikes in a Burst, Shafer Lab (AID 2284017).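 For AC50: curve fitted for loss of signal so potency reflects decreased burst percentage.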 The gist of the method:
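Primary rat cortical neurons on 16-electrode MEA wells; 40 min baseline recorded at DIV 13 or 15, then 40 min after compound (0.03-40 uM) at 37 C. Well-mean fraction of spikes in single-electrode bursts; percent change from baseline, DMSO as negative control.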

Assay [7] in a line: CCTE_Shafer_MEA_acute_burst_percentage_std: CCTE's Neural Acute Assay for Standard Deviation of Burst Percentage, Shafer Lab (AID 2284018).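 Note: fitted in the negative direction so actives lower burst percentage SD.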 An outline of the steps:
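Primary rat cortical neurons on 16-electrode MEA wells were recorded 40 min at baseline (DIV 13 or 15), then 40 min after compound (0.03-40 uM), at 37 C. Well value is SD across electrodes of spikes-in-bursts/total spikes; endpoint is percent change, DMSO-referenced.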

Assay [8] can be described thus: CCTE_Shafer_MEA_acute_per_network_burst_spike_number_mean: CCTE's Neural Acute Assay for Average Number of Spikes in a Network Burst, Shafer Lab (AID 2284019). The gist of the method: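 Acute exposure of rat primary cortical networks (DIV 13/15) on MEAs; adaptive spike detection at 8x rms noise, 37 C. Percent change in spikes per network burst after 40 min with compound (0.03-40 uM), negative direction vs DMSO.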

Assay [9] in a line: CCTE_Shafer_MEA_acute_per_network_burst_spike_number_std: CCTE's Neural Acute Assay for Standard Deviation of Number of Spikes in a Network Burst, Shafer Lab (AID 2284020).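 Note: fitted for decrease in spike-number SD versus DMSO so actives lower it.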 An outline of the steps:
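Acute MEA exposure, rat cortical neurons, 0.03-40 uM. Per-well % change versus own baseline; DMSO as negative control.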

Assay [10] can be described thus: CCTE_Shafer_MEA_acute_per_network_burst_electrodes_number_mean: CCTE's Neural Acute Assay for Mean Number of Electrodes in a Network Burst, Shafer Lab (AID 2284021).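 Note: curves fitted for decreases only so hits reduce electrodes per burst.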 An outline of the steps: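 Rat primary cortical neurons on 16-electrode MEA wells were recorded 40 min at baseline on DIV 13 or 15, then 40 min after compound (0.03-40 uM), at 37 C. Value is percent change per well, fitted in loss direction versus DMSO.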

The nature of assay [11]: CCTE_Shafer_MEA_acute_network_burst_percentage: CCTE's Neural Acute Assay for Percentage of Network Bursts, Shafer Lab (AID 2284022).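 Note: curves fitted for loss so actives lower network burst percentage.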 The gist of the method: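 Primary rat cortical neurons on 16-electrode MEA wells, treated on DIV 13 or 15 with compound (0.03-40 uM); 40-min baseline and 40-min post-exposure recordings at 37 C. Value is percent change in spikes within network bursts versus baseline, DMSO negative control.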

Assay [12] is described as follows: CCTE_Shafer_MEA_acute_cross_correlation_area: CCTE's Neural Acute Assay for Area of Cross Correlation, Shafer Lab (AID 2284024).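 Note: area under pooled inter-electrode spike cross-correlation near zero lag as percent change from own baseline; curves fitted for loss of cross-correlation area so actives lower synchrony.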 The gist of the method:
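Primary rat cortical neurons on 48-well MEA plates (16 electrodes/well) were recorded 40 min at baseline on DIV 13 or 15, then 40 min with compound (0.03-40 uM) at 37 C; cross-correlation area expressed as percent change from baseline.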

A short description of assay [13]: CCTE_Shafer_MEA_acute_cross_correlation_HWHM: CCTE's Neural Acute Assay for Cross Correlation at Half Width at Half Maximum, Shafer Lab (AID 2284026).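 For outcome: spontaneous network firing of rat primary cortical neurons on multiwell microelectrode arrays.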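 Note: hits are a decrease in cross-correlogram half width relative to DMSO.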 An outline of the steps: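 Primary rat cortical neurons on 16-electrode MEA wells; 40-min baseline on DIV 13 or 15, then 40-min recording with compound (0.03-40 uM) at 37 C. HWHM of spike cross-correlogram expressed as percent change from baseline per well, DMSO reference.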

Assay [14] is described as follows: CCTE_Shafer_MEA_acute_synchrony_index: CCTE's Neural Acute Assay for Synchrony, Shafer Lab (AID 2284027).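 Note: network synchrony index of spontaneous spiking in primary rat cortical neurons on MEAs; fitted for loss of signal so actives lower synchrony relative to DMSO.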 The gist of the method:
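Acute exposure of rat primary cortical neurons (DIV 13 or 15) at 0.03-40 uM. Synchrony index, 40 min before vs after, as % change relative to DMSO control.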

The nature of assay [15]: CCTE_Deisenroth_AIME_384WELL_CTox_Active: Cytotoxicity Assessment (CTOX) in CCTE's 384-well Estrogen Receptor Transactivation Assay with AIME metabolic competence (metabolism positive), Deisenroth Lab (AID 2284037; active = hit-call score of the fitted dose curve at least 0.9, where 1 is the maximum;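 note: chemicals first conditioned 2 h by alginate-bound induced rat liver S9 before cells; activity means signal loss indicating cell death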). The gist of the method:
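VM7Luc4E2 breast cells received medium pre-incubated 2 h with chemical over alginate microspheres holding induced male Sprague Dawley rat liver S9; viability read 24 h later by protease-substrate fluorescence. Loss of signal, bidirectional fit, 0.002–200 uM.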

Assay [16] in a line: CCTE_Deisenroth_AIME_384WELL_CTox_Inactive: Cytotoxicity Assessment (CTOX) in CCTE's 384-well Estrogen Receptor Transactivation Assay without AIME metabolic competence (metabolism negative), Deisenroth Lab (AID 2284039; active = hit-call score of the fitted dose curve at least 0.9, where 1 is the maximum;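 note: cell viability via live-cell protease substrate cleaved to fluorescent probe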). An outline of the steps: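 VM7Luc4E2 human breast cells received conditioned medium from a 2 h incubation of chemical with alginate-water microspheres (no S9), then were exposed 24 h. Viability was read as protease-substrate cleavage to a fluorescent probe; loss of signal was fitted bidirectionally over 0.002–200 uM.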

The nature of assay [17]: CCTE_Shafer_MEA_dev_firing_rate_mean: CCTE's Neural Network Formation Assay for Mean Firing Rate, Shafer Lab (AID 2284031).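 For AC50: curve fitted for loss of firing so AC50 reflects decreased mean firing rate.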 The gist of the method:
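Extracellular spike frequency, AUC over DIV 5–12 recordings, in rat cortical neuron MEA cultures dosed from plating; loss direction vs DMSO.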

The nature of assay [18]: CCTE_Shafer_MEA_dev_per_burst_spike_percent: CCTE's Neural Network Formation Assay for Percent of Spikes in a Burst, Shafer Lab (AID 2284032).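 For AC50: fitted as a decrease in burst spike percentage below DMSO baseline.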 The gist of the method: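 Value is trapezoidal AUC over recordings on days 5, 7, 9 and 12 of the well-mean fraction of spikes falling in single-electrode bursts; rat cortical cultures exposed continuously from plating, treatment renewed DIV 5 and 9, fitted downward against DMSO.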

Records with an inconclusive call do not appear. Active and inactive are the calls of the source. Rule for the calls, unless noted: active = hit-call score of the fitted dose curve at least 0.9, where 1 is the maximum; inactive = score below 0.9.

These results are taken from PubChem BioAssay (EPA / NIEHS).

`CCC(C)c1ccccc1O` (centres undefined): the outcome in [1], in assay [2], in assay [4], in assay [5], in [7] and in assay [8] was inactive. Moreover, the molecule was called inactive in assay [9], in [10], in assay [12] and in assay [15]. Also, the AC50 was 2.44 µM (active) in [3]; 7.61 µM (active) in assay [6]; 5 µM (active) in [11]; 8.95 µM (active) in [13]; 7.45 µM (active) in assay [14]; 0.00093 µM (active) in assay [16].
As for `CCCCCCCCCCCCOS(=O)(=O)O`, the outcome in assay [1] and in assay [2] was inactive. Further, the AC50 is 143 µM (active) in assay [15] and 147 µM (active) in assay [16].
With `c1cnc2c(c1)ccc1cccnc12`, the outcome in [1] and in [2] was inactive. Also, the AC50 in [15] was 30.9 µM (active); in [16], 15.7 µM (active).
As to `Cc1cc(Cc2cc(C)cc(C(C)(C)C)c2O)c(O)c(C(C)(C)C)c1`, the result in [1] and in assay [2] was inactive. For the same molecule, the AC50 in [15] was 43.1 µM (active); in assay [16], 41.8 µM (active).
Consider `Cn1sccc1=O`, for which the outcome in assay [1] and in assay [2] was inactive.
On to `OCC(CO)(CBr)CBr`, for which the result in assay [1], in assay [2], in assay [3], in assay [4], in assay [5] and in [6] was inactive. The result in assay [7], in assay [8], in assay [9], in assay [10], in assay [11] and in assay [12] was inactive. In addition, the molecule was called inactive in assay [13], in assay [14] and in assay [15].
In the case of `CCCCCCCCCCCCCCC`, the outcome in assay [1] and in [2] was inactive.
For `N=C(N)c1ccc(OCCCCCOc2ccc(C(=N)N)cc2)cc1`, the outcome in assay [1], in assay [2], in assay [3], in [4], in [5] and in assay [8] was inactive. Besides, the molecule was classed as inactive in assay [9], in assay [11] and in [12]. The half-maximal activity concentration (AC50) was 26.9 µM (active) in [6]; 31.8 µM (active) in assay [7]; 2.5 µM (active) in assay [10]; 32 µM (active) in assay [13]; 26.3 µM (active) in [14].
As to `CC(O)COc1ccccc1` (centres undefined), the result in assay [1], in assay [2], in assay [15] and in assay [16] was inactive.
`CC(C)c1c(C(=O)Nc2ccccc2)c(-c2ccccc2)c(-c2ccc(F)cc2)n1CC[C@@H](O)C[C@@H](O)CC(=O)O`: the outcome in assay [1] and in assay [2] was inactive. Besides, the AC50 in assay [17] is 0.013 µM (active); in assay [18], 0.00992 µM (active).
On to `Brc1ccc(Oc2ccc(Br)cc2Br)cc1`, for which the outcome in assay [1] and in assay [2] was inactive.
`CC(=O)Nc1ccc(O)cc1`: the outcome in [1], in [2], in assay [3], in assay [4], in assay [6] and in assay [7] was inactive. The molecule was classed as inactive in [8], in [9], in [10], in [11], in [12] and in [13]. Moreover, the molecule was called inactive in assay [14], in assay [17], in assay [18] and in assay [15].
With `Cc1ccccc1C(OCCN(C)C)c1ccccc1` (centres undefined), the result in assay [1] and in [2] was inactive.

As usually defined, the AC50 is the concentration giving half of the maximal activity seen.
